Source: the supplement of paper PMC8728848
Many of the other results were omitted from the sample, so the strongest signals are more common in it than they were.

How the values were obtained:
Assay in all cases: glycan array binding signal (z-score within array); higher = stronger binding
Details in all cases: glycan notation: IUPAC condensed, linker removed
[1] = biological target: GalNAc(b1-3)Gal(a1-4)Gal(b1-4)GlcNAc
In short: (§1)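 The binding signal is a Z-score computed within each array. Data were drawn from 3228 arrays in the Consortium for Functional Glycomics database, restricted to those with a known protein sequence. Scores were averaged over arrays of the same protein sequence at different concentrations or buffers, and over linkers, and negative values can be taken as non-binding.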

[2] = biological target: GalNAc(b1-3)Gal(a1-4)Gal(b1-4)GlcNAc(b1-3)Gal(b1-4)Glc
In short: as §1

GalNAc6S(b1-4)GlcNAc = biological target: GalNAc6S(b1-4)GlcNAc
In short: as §1

[3] = biological target: GlcNAc(a1-4)Gal(b1-4)GlcNAc
In short: as §1

[4] = biological target: GlcNAc(b1-2)[GlcNAc(b1-4)]Man(a1-3)[GlcNAc(b1-4)][GlcNAc(b1-2)Man(a1-6)]Man(b1-4)GlcNAc(b1-4)GlcNAc
In short: as §1

[5] = biological target: GlcNAc(b1-3)Gal(b1-4)GlcNAc(b1-3)Gal(b1-4)GlcNAc(b1-2)[GlcNAc(b1-3)Gal(b1-4)GlcNAc(b1-3)Gal(b1-4)GlcNAc(b1-6)]Man(a1-6)[GlcNAc(b1-3)Gal(b1-4)GlcNAc(b1-3)Gal(b1-4)GlcNAc(b1-2)Man(a1-3)]Man(b1-4)GlcNAc(b1-4)[Fuc(a1-6)]GlcNAc
In short: as §1

[6] = biological target: GlcNAc(b1-3)Gal(b1-4)GlcNAc(b1-3)Gal(b1-4)GlcNAc(b1-3)Gal(b1-4)GlcNAc(b1-2)Man(a1-3)[GlcNAc(b1-3)Gal(b1-4)GlcNAc(b1-3)Gal(b1-4)GlcNAc(b1-3)Gal(b1-4)GlcNAc(b1-2)Man(a1-6)]Man(b1-4)GlcNAc(b1-4)[Fuc(a1-6)]GlcNAc
In short: as §1

[7] = biological target: GlcNAc(b1-3)Gal(b1-4)GlcNAc(b1-3)Gal(b1-4)GlcNAc(b1-3)Gal(b1-4)GlcNAc(b1-3)Gal(b1-4)GlcNAc(b1-2)Man(a1-3)[GlcNAc(b1-3)Gal(b1-4)GlcNAc(b1-3)Gal(b1-4)GlcNAc(b1-3)Gal(b1-4)GlcNAc(b1-3)Gal(b1-4)GlcNAc(b1-2)Man(a1-6)]Man(b1-4)GlcNAc(b1-4)[Fuc(a1-6)]GlcNAc
In short: as §1

[8] = biological target: GlcNAc(b1-3)Gal(b1-4)GlcNAc(b1-6)[Gal(b1-3)]GalNAc
In short: as §1

GlcNAc(b1-3)GalNAc = biological target: GlcNAc(b1-3)GalNAc
In short: as §1

GlcNAc(b1-6)GalNAc = biological target: GlcNAc(b1-6)GalNAc
In short: as §1

Kdn(a2-3)Gal(b1-4)GlcNAc = biological target: Kdn(a2-3)Gal(b1-4)GlcNAc
In short: as §1

[9] = biological target: Man(a1-2)Man(a1-3)[Man(a1-2)Man(a1-6)]Man
In short: as §1

[10] = biological target: Neu5Ac(a2-3)Gal(b1-3)GalNAc(b1-4)[Neu5Ac(a2-8)Neu5Ac(a2-3)]Gal(b1-4)Glc
In short: as §1

[11] = biological target: Neu5Ac(a2-3)Gal(b1-3)GlcNAc(b1-6)GalNAc
In short: as §1

[12] = biological target: Neu5Ac(a2-3)Gal(b1-4)GlcNAc(b1-3)Gal(b1-4)GlcNAc(b1-2)Man(a1-3)[Neu5Ac(a2-3)Gal(b1-4)GlcNAc(b1-3)Gal(b1-4)GlcNAc(b1-2)Man(a1-6)]Man(b1-4)GlcNAc(b1-4)GlcNAc
In short: as §1

[13] = biological target: Neu5Ac(a2-3)Gal(b1-4)GlcNAc(b1-3)Gal(b1-4)GlcNAc(b1-6)[Gal(b1-3)]GalNAc
In short: as §1

[14] = biological target: Neu5Ac(a2-3)Gal(b1-4)GlcNAc(b1-6)GalNAc
In short: as §1

[15] = biological target: Neu5Ac(a2-3)Gal(b1-4)GlcNAc(b1-6)[Gal(b1-3)]GalNAc
In short: as §1

[16] = biological target: Neu5Ac(a2-3)Gal(b1-4)[Fuc(a1-3)]GlcNAc6S
In short: as §1

Neu5Ac(a2-3)GalNAc = biological target: Neu5Ac(a2-3)GalNAc
In short: as §1

[17] = biological target: Neu5Ac(a2-6)Gal(b1-4)GlcNAc(b1-2)Man
In short: as §1

[18] = biological target: Neu5Ac(a2-6)Gal(b1-4)GlcNAc(b1-2)Man(a1-3)[GlcNAc(b1-2)Man(a1-6)]Man(b1-4)GlcNAc(b1-4)GlcNAc
In short: as §1

[19] = biological target: Neu5Ac(a2-6)Gal(b1-4)GlcNAc(b1-2)Man(a1-6)[GlcNAc(b1-2)Man(a1-3)]Man(b1-4)GlcNAc(b1-4)GlcNAc
In short: as §1

[20] = biological target: Neu5Ac(a2-8)Neu5Ac(a2-3)[Gal(b1-3)GalNAc(b1-4)]Gal(b1-4)Glc
In short: as §1

[21] = biological target: Neu5Gc(a2-3)Gal(b1-3)GlcNAc
In short: as §1

[22] = biological target: Neu5Gc(a2-8)Neu5Gc(a2-3)Gal(b1-4)GlcNAc
In short: as §1

[23] = biological target: Neu5Gc(a2-8)Neu5Gc(a2-6)Gal(b1-4)GlcNAc
In short: as §1

B1: DC-ASGPR L+GEE (Homo sapiens) (protein)
chain: MTRTYENFQYLENKVKVQGFKNGPLPLQSLLQRLRSGPCHLLLSLGLGLLLLVIICVVGFQNSKFQRDLVTLRTDFSNFTSNTVAEIQALTSQGSSLEETIASLKAEVEGFKQERQAGVSELQEHTTQKAHLGHCPHCPSVCVPVHSEMLLRVQQLVQDLKKLTCQVATLNNNGEEASTEGTCCPVNWVEHQDSCYWFSHSGMSWAEAEKYCQLKNAHLVVINSREEQNFVQKYLGSAYTWMGLSDPEGAWKWVDGTDYATGFQNWKPGQPDDWQGHGLGGGEDCAHFHPDGRWNDDVCQRPYHWVCEAGLGQTSQESH
**Q.** How did the “glycan array binding signal (z-score)” value [1] turn out when B1 was run?
**A.** 4.33

**Q.** What about the “glycan array binding signal (z-score)” value [2] of the same binder?
**A.** 4.06

**Q.** What about the “glycan array binding signal (z-score)” value (GalNAc6S(b1-4)GlcNAc) of the same binder?
**A.** 1.11

**Q.** What about the “glycan array binding signal (z-score)” value [3] of the same binder?
**A.** -0.367

**Q.** And the “glycan array binding signal (z-score)” value [4]?
**A.** -0.37

**Q.** And the “glycan array binding signal (z-score)” value [5]?
**A.** 0.194

**Q.** And the “glycan array binding signal (z-score)” value [6]?
**A.** -0.283

**Q.** And the “glycan array binding signal (z-score)” value [7]?
**A.** 0.512

**Q.** And the “glycan array binding signal (z-score)” value [8]?
**A.** -0.411

**Q.** What about the “glycan array binding signal (z-score)” value (GlcNAc(b1-3)GalNAc) of the same binder?
**A.** -0.439

**Q.** What about the “glycan array binding signal (z-score)” value (GlcNAc(b1-6)GalNAc) of the same binder?
**A.** 3.71

**Q.** And the “glycan array binding signal (z-score)” value (Kdn(a2-3)Gal(b1-4)GlcNAc)?
**A.** -0.074

**Q.** And the “glycan array binding signal (z-score)” value [9]?
**A.** -0.348

**Q.** And the “glycan array binding signal (z-score)” value [10]?
**A.** -0.319

**Q.** What about the “glycan array binding signal (z-score)” value [11] of the same binder?
**A.** 6.64

**Q.** And the “glycan array binding signal (z-score)” value [12]?
**A.** -0.164

**Q.** What about the “glycan array binding signal (z-score)” value [13] of the same binder?
**A.** -0.553

**Q.** What about the “glycan array binding signal (z-score)” value [14] of the same binder?
**A.** 3

**Q.** And the “glycan array binding signal (z-score)” value [15]?
**A.** -0.019

**Q.** And the “glycan array binding signal (z-score)” value [16]?
**A.** -0.418

**Q.** What about the “glycan array binding signal (z-score)” value (Neu5Ac(a2-3)GalNAc) of the same binder?
**A.** -0.223

**Q.** And the “glycan array binding signal (z-score)” value [17]?
**A.** 0.432

**Q.** What about the “glycan array binding signal (z-score)” value [18] of the same binder?
**A.** -0.362

**Q.** And the “glycan array binding signal (z-score)” value [19]?
**A.** -0.328

**Q.** And the “glycan array binding signal (z-score)” value [20]?
**A.** 0.544

**Q.** And the “glycan array binding signal (z-score)” value [21]?
**A.** -0.017

**Q.** And the “glycan array binding signal (z-score)” value [22]?
**A.** -0.146

**Q.** What about the “glycan array binding signal (z-score)” value [23] of the same binder?
**A.** -0.204
